Experimental data from PubChem BioAssay.
Values joined by “and” are separate entries in the source; they are usually repeats but may differ in a detail not shown here. Equal values may be shown once. Unmarked numbers belong to inactive results.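 The calls were made as follows, unless noted: active = z-score of at least 1.8 in each of two replicates, scored against plate mean and spread of sample wells; inactive = the rest.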 Non-standard residues stand in square brackets, D forms with d. Residues, ends and D or L forms follow the SMILES beside them. pGlu = O=C1CC[C@@H](C(=O)O)N1; Thz = O=C(O)[C@@H]1CSCN1

Target: NAD(+) hydrolase SARM1 (Homo sapiens) (UniProt Q6SZW1)
Sequence (Q6SZW1 whole entry, looked up): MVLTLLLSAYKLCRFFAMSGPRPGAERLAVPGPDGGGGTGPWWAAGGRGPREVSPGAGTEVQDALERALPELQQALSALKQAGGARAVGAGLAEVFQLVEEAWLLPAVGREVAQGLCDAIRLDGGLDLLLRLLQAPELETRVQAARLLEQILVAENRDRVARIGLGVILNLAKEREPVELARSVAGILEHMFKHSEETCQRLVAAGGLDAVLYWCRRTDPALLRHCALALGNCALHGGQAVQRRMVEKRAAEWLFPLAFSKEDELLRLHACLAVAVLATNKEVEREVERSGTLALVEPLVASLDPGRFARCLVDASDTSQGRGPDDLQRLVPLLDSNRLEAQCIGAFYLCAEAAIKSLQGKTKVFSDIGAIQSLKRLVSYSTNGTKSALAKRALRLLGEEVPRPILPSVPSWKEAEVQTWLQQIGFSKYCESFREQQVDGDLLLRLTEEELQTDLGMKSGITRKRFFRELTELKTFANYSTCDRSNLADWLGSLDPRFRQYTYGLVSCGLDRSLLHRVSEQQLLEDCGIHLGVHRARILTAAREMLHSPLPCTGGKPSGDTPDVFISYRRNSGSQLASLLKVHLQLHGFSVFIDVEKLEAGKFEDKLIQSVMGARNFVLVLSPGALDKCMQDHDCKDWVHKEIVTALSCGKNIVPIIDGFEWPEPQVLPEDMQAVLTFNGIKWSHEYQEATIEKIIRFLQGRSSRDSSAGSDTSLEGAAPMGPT
Assay: blocking NAD cleavage by SARM1 SAM-TIR – cell lysate, NAD-Glo luminescence (AID 1508614;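 active = compound whose remaining NAD level is above about 45 nM, limit read from the data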;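 also: higher remaining NAD means stronger inhibition of SARM1 NADase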)
Settings: SAM-TIR HEK293T lysate NADase, at 1 µM, stronger effect = higher value

| SMILES | remaining NAD |
| --- | --- |
| O=C1CN2Cc3c(ccc(Cl)c3Cl)N=C2N1 | 10 nM |
| CNCC[C@H](Oc1cccc2ccccc12)c1cccs1 | 10 nM |
| CN(C)CCc1c[nH]c2ccc(Cn3cncn3)cc12 | 10 nM |
| C[C@@H](c1ncncc1F)[C@](O)(Cn1cncn1)c1ccc(F)cc1F | 10 nM |
| CN(C)CCCC1(c2ccc(F)cc2)OCc2cc(C#N)ccc21 (stereo unspecified) | 10 nM |
| CC(C)NCC(O)c1ccc(NS(C)(=O)=O)cc1 (stereo unspecified) | 10 nM |
| CC(=O)NC[C@H]1CN(c2ccc(N3CCOCC3)c(F)c2)C(=O)O1 | 10 nM |
| O=C(c1ccc(OCCN2CCCCC2)cc1)c1c(-c2ccc(O)cc2)sc2cc(O)ccc12 | 10 nM |
| O=C1CC[C@@H](C(=O)N2CSC[C@H]2C(=O)O)N1 ([pGlu]-[Thz]-OH) | 10 nM |
| CN/C(=C\[N+](=O)[O-])NCCSCc1csc(CN(C)C)n1 | 10 nM |
| CNCC[C@@H](Oc1ccccc1C)c1ccccc1 | 10 nM |
| CN(C)CCOc1ccc(/C(=C(/CCCl)c2ccccc2)c2ccccc2)cc1 | 10 nM |
| CC[C@H]1OC(=O)[C@H](C)[C@@H](O[C@H]2C[C@@](C)(OC)[C@@H](O)[C@H](C)O2)[C@H](C)[C@@H](O[C@@H]2O[C@H](C)C[C@H](N(C)C)[C@H]2O)[C@](C)(O)C[C@@H](C)CN(C)[C@H](C)[C@@H](O)[C@]1(C)O | 10 nM |
| CN1CC(=O)N2[C@H](c3ccc4c(c3)OCO4)c3[nH]c4ccccc4c3C[C@@H]2C1=O | 10 nM |
| Cc1cnc(C(=O)NCCc2ccc(S(=O)(=O)NC(=O)NC3CCCCC3)cc2)cn1 | 10 nM |
| C/C(=C\C(=O)OCCCCCCCCC(=O)O)C[C@@H]1OC[C@H](C[C@@H]2O[C@H]2[C@@H](C)[C@H](C)O)[C@@H](O)[C@H]1O | 10 nM |
| C[C@H]1O[C@H](O[C@H]2[C@H](O)[C@@H](O)[C@@H](O[C@H]3[C@H](O)[C@@H](O)C(O)O[C@@H]3CO)O[C@@H]2CO)[C@H](O)[C@@H](O)[C@@H]1N[C@H]1C=C(CO)[C@@H](O)[C@H](O)[C@H]1O (stereo partly specified) | 10 nM |
| CN1[C@@H]2CCC[C@H]1CC(NC(=O)c1nn(C)c3ccccc13)C2 (stereo partly specified) | 10 nM |
| COc1c(N2C[C@@H]3CCCN[C@@H]3C2)c(F)cc2c(=O)c(C(=O)O)cn(C3CC3)c12 | 10 nM |
| CCN(CC)CC#CCOC(=O)C(O)(c1ccccc1)C1CCCCC1 (stereo unspecified) | 10 nM |
| Cc1cc2c(s1)Nc1ccccc1N=C2N1CCN(C)CC1 | 10 nM |

Target: Mitogen-activated protein kinase 7 (Homo sapiens) (UniProt Q13164)
Sequence (Q13164 whole entry, looked up, the tested form may be a part): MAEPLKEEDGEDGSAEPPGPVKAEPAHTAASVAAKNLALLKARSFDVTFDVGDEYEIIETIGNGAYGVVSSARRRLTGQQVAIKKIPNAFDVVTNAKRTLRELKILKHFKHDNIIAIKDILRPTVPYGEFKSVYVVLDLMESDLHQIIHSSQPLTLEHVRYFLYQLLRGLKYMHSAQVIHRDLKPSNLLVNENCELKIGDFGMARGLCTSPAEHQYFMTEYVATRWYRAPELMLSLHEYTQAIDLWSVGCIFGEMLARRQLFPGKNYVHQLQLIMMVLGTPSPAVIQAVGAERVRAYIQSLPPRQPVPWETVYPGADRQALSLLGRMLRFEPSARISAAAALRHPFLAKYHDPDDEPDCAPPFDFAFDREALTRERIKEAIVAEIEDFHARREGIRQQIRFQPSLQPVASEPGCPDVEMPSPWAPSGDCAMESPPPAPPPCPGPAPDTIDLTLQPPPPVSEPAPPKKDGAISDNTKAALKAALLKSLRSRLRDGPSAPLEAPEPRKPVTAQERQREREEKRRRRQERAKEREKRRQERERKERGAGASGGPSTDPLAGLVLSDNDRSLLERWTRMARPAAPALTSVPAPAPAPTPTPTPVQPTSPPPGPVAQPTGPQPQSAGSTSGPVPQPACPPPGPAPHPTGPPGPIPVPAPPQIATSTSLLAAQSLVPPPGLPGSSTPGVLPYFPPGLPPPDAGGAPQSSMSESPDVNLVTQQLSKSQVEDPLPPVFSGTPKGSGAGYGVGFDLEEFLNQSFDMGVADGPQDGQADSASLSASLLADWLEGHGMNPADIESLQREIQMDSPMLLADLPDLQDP
Assay: Gal4-ERK5 driven luciferase induction – cell-based, HTS, primary screen (AID 1508626;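 active = luciferase signal above three times the same-plate solvent-only control wells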;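 also: luciferase driven by Gal4-ERK5 fusion binding five Gal4 sites before minimal TATA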)
Settings: HeLa Gal4-ERK5 transactivation, 18 h, at 5 µM, stronger effect = higher value

| SMILES | luciferase signal |
| --- | --- |
| O=C1CN2Cc3c(ccc(Cl)c3Cl)N=C2N1 | 40 AU |
| CNCC[C@H](Oc1cccc2ccccc12)c1cccs1 | 36 AU |
| CN(C)CCc1c[nH]c2ccc(Cn3cncn3)cc12 | 52 AU |
| CN(C)CCCC1(c2ccc(F)cc2)OCc2cc(C#N)ccc21 (stereo unspecified) | 68 AU |
| O=C(c1ccc(OCCN2CCCCC2)cc1)c1c(-c2ccc(O)cc2)sc2cc(O)ccc12 | 76 AU |
| CNCC[C@@H](Oc1ccccc1C)c1ccccc1 | 64 AU |
| CC[C@H]1OC(=O)[C@H](C)[C@@H](O[C@H]2C[C@@](C)(OC)[C@@H](O)[C@H](C)O2)[C@H](C)[C@@H](O[C@@H]2O[C@H](C)C[C@H](N(C)C)[C@H]2O)[C@](C)(O)C[C@@H](C)CN(C)[C@H](C)[C@@H](O)[C@]1(C)O | 20 AU |
| CN1CC(=O)N2[C@H](c3ccc4c(c3)OCO4)c3[nH]c4ccccc4c3C[C@@H]2C1=O | 40 AU |
| C/C(=C\C(=O)OCCCCCCCCC(=O)O)C[C@@H]1OC[C@H](C[C@@H]2O[C@H]2[C@@H](C)[C@H](C)O)[C@@H](O)[C@H]1O | 48 AU |
| C[C@H]1O[C@H](O[C@H]2[C@H](O)[C@@H](O)[C@@H](O[C@H]3[C@H](O)[C@@H](O)C(O)O[C@@H]3CO)O[C@@H]2CO)[C@H](O)[C@@H](O)[C@@H]1N[C@H]1C=C(CO)[C@@H](O)[C@H](O)[C@H]1O (stereo partly specified) | 52 AU |
| COc1c(N2C[C@@H]3CCCN[C@@H]3C2)c(F)cc2c(=O)c(C(=O)O)cn(C3CC3)c12 | 64 AU |
| CCN(CC)CC#CCOC(=O)C(O)(c1ccccc1)C1CCCCC1 (stereo unspecified) | 68 AU |
| Cc1cc2c(s1)Nc1ccccc1N=C2N1CCN(C)CC1 | 136 AU |

Test system: not listed separately
Assay: galactose survival enhancers in mitochondrial complex I cybrids – cell-based, galactose medium, ATP luminescence, primary screen (AID 1645843);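 also: positive z means more ATP and so rescue of galactose-driven cybrid death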
Settings: complex I mutant cybrid cells, 72 h, stronger effect = higher value

| SMILES | z-score |
| --- | --- |
| O=C1CN2Cc3c(ccc(Cl)c3Cl)N=C2N1 | 0.465 and 0.535 |
| COC(=O)C[C@](O)(CCCC(C)(C)O)C(=O)O[C@@H]1C(OC)=C[C@]23CCCN2CCc2cc4c(cc2[C@H]13)OCO4 | -0.84 |
| O=c1[nH]c(=O)n(C2CCCO2)cc1F (stereo unspecified) | 1.17 and 0.3 |
| CSc1nc2cc(Oc3cccc(Cl)c3Cl)c(Cl)cc2[nH]1 | -1.88 |
| CN(C)CCc1c[nH]c2ccc(Cn3cncn3)cc12 | 0.12 |
| COc1ccc(C[C@H](C)NC[C@@H](O)c2ccc(O)c(NC=O)c2)cc1 | -0.475 |
| CC(C)C[C@H](NC(=O)[C@@H](O)[C@H](N)Cc1ccccc1)C(=O)O | 0.375 and 0.725 |
| C[C@@H](c1ncncc1F)[C@](O)(Cn1cncn1)c1ccc(F)cc1F | 0.365 |
| CCOC(=O)c1ccc(OC(=O)CCCCCN=C(N)N)cc1 | 0.415 and -0.085 |
| Cc1c(C(=O)NN2CCCCC2)nn(-c2ccc(Cl)cc2Cl)c1-c1ccc(I)cc1 | -1.88 and -0.83 |
| CC(=O)NC[C@H]1CN(c2ccc(N3CCOCC3)c(F)c2)C(=O)O1 | 1.22 and -0.185 |
| CC(CCCCC(=O)Nc1ccc(C(F)(F)F)cc1)NCCc1cnc[nH]1 (stereo unspecified) | 0.675 and -0.77 |
| CNCC[C@@H](Oc1ccccc1C)c1ccccc1 | -0.26 |
| Cc1cccc(CCN2CCC(C(=O)c3ccc(NS(C)(=O)=O)cc3)CC2)n1 | 0.46 and -0.045 |
| CN(C)CCOc1ccc(/C(=C(/CCCl)c2ccccc2)c2ccccc2)cc1 | -2.31 |
| CC(C)(S)C(N)C(=O)O (stereo unspecified) | -0.255 |
| CC[C@H]1OC(=O)[C@H](C)[C@@H](O[C@H]2C[C@@](C)(OC)[C@@H](O)[C@H](C)O2)[C@H](C)[C@@H](O[C@@H]2O[C@H](C)C[C@H](N(C)C)[C@H]2O)[C@](C)(O)C[C@@H](C)CN(C)[C@H](C)[C@@H](O)[C@]1(C)O | 1.2 |
| NCC(O)c1ccc(O)c(O)c1 (stereo unspecified) | -1.48 and -0.825 |
| Cc1cnc(C(=O)NCCc2ccc(S(=O)(=O)NC(=O)NC3CCCCC3)cc2)cn1 | 1.17 and 0.66 and 1.06 |
| C/C(=C\C(=O)OCCCCCCCCC(=O)O)C[C@@H]1OC[C@H](C[C@@H]2O[C@H]2[C@@H](C)[C@H](C)O)[C@@H](O)[C@H]1O | -1.42 |
| CCCCN1CCCC1CNC(=O)c1cc(C#N)c2ccccc2c1OC (stereo unspecified) | -0.605 and -0.3 |
| COc1ccc2[nH]c(S(=O)Cc3ncc(C)c(OC)c3C)nc2c1 (stereo unspecified) | 0.665 |
| CN1[C@@H]2CCC[C@H]1CC(NC(=O)c1nn(C)c3ccccc13)C2 (stereo partly specified) | 0.01 |
| CCN(CC)CC#CCOC(=O)C(O)(c1ccccc1)C1CCCCC1 (stereo unspecified) | -1.22 and -1.39 |
| COc1nc(C)nc(Cl)c1NC1=NCCN1 | 0.36 and 1.01 and 0.165 |
| CC(Cc1ccc(O)c(O)c1)(NN)C(=O)O (stereo unspecified) | -1.27 |
| Cc1cc2c(s1)Nc1ccccc1N=C2N1CCN(C)CC1 | -0.17 and -0.015 |
